Measurements: paper PMC7862700, “An all-to-all approach to the identification of sequence-specific readers for epigenetic DNA modifications on cytosine”

Columns and labels:
Experiment in all cases: DAPPL (digital affinity profiling via proximity ligation, sequencing); 10 mM Tris-HCl pH 7.5, 50 mM NaCl, 1 mM DTT, 4% glycerol, room temperature, 30 min; GST-TFs on glutathione beads, 16-mer random dsDNA library, 0.1% formaldehyde crosslink after washing; high values mean tight binding
Settings in all cases: protein: recombinant; tags: N-terminal GST; dsDNA, one strand shown
SPIC = biological target: T1, SPIC (Homo sapiens, UniProt Q8N5J4 1-248)
T1 sequence: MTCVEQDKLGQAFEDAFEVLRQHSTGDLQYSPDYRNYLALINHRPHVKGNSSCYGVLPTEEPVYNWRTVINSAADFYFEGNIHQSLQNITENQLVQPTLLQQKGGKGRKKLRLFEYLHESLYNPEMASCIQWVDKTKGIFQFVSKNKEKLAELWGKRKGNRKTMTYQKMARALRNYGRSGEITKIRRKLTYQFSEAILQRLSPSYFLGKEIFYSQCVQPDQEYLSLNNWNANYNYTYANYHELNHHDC
Procedure, shortened: (§1)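 Sequencing on an Illumina NextSeq500 followed washing, crosslinking with 0.1% formaldehyde, proximity ligation (BsaI/T4 ligase, 1 h, 37 °C) and PCR amplification of pools that had been incubated for 30 min at room temperature with 200 nmole of a random double-stranded 16-mer DNA library in Tris/NaCl/DTT/glycerol buffer. Each pool held DNA-barcoded human transcription factors, expressed in yeast as GST fusions and captured on glutathione beads, plus a tag-only sample. Binding signal is a hexamer's read frequency for a factor divided by its frequency in the tag-only sample.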

ETV2 = biological target: T2, ETV2 (Homo sapiens, UniProt O00321 1-342)
T2 sequence: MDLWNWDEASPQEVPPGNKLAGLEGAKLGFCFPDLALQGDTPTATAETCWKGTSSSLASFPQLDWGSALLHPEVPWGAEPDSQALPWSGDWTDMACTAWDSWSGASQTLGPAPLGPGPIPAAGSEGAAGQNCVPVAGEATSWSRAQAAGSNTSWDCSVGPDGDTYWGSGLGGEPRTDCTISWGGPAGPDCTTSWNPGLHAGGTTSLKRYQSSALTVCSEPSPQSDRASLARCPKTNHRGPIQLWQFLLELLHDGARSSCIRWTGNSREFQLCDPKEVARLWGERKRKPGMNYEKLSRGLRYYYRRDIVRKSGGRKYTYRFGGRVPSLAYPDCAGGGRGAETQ
Procedure, shortened: as §1

SPIB = SPIB (Homo sapiens, UniProt Q01892 1-262)
Procedure, shortened: as §1

ERF = biological target: T3, ERF (Homo sapiens, UniProt P50548 1-548)
T3 sequence: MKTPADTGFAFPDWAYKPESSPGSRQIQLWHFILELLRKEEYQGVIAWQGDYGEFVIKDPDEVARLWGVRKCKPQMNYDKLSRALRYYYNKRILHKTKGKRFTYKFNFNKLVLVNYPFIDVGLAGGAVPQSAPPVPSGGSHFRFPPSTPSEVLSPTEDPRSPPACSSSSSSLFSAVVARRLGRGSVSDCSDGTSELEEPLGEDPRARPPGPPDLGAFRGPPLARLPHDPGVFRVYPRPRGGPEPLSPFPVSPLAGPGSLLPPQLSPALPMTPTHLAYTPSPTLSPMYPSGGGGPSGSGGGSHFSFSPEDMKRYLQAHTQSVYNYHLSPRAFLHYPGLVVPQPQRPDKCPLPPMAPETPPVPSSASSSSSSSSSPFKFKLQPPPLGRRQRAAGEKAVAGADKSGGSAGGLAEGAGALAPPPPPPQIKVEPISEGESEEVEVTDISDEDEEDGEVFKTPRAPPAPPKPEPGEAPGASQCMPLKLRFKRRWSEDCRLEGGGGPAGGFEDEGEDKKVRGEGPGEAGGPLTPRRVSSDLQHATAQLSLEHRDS
Procedure, shortened: as §1

ETV7 = biological target: T4, ETV7 (Homo sapiens, UniProt Q9Y603 1-341)
T4 sequence: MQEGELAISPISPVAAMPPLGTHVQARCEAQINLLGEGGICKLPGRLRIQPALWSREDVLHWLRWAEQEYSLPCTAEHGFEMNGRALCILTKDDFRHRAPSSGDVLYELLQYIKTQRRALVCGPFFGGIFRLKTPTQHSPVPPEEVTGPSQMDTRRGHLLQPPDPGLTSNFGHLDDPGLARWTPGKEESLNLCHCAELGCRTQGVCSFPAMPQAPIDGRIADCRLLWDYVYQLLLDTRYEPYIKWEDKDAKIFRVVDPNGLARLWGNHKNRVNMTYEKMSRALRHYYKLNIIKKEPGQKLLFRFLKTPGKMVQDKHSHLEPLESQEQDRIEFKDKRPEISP
Procedure, shortened: as §1

ELF1 = ELF1 (Homo sapiens, UniProt P32519 1-619)
Procedure, shortened: as §1

ELF4 = ELF4 (Homo sapiens, UniProt Q99607 1-663)
Procedure, shortened: as §1

ELK1 = biological target: T5, ELK1 (Homo sapiens, UniProt P19419 1-428)
T5 sequence: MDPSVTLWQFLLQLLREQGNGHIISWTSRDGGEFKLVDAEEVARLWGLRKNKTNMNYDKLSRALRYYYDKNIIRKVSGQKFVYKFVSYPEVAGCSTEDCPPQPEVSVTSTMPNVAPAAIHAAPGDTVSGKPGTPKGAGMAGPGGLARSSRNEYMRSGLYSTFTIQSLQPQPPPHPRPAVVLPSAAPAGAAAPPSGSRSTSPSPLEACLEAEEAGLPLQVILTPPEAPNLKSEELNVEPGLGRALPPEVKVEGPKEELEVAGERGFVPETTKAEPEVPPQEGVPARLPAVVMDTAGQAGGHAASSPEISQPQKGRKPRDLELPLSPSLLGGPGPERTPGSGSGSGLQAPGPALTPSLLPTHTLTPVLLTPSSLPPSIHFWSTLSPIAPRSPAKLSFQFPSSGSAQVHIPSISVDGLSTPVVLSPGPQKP
Procedure, shortened: as §1

GABPA = biological target: T6, GABPA (Homo sapiens, UniProt Q06546 1-454)
T6 sequence: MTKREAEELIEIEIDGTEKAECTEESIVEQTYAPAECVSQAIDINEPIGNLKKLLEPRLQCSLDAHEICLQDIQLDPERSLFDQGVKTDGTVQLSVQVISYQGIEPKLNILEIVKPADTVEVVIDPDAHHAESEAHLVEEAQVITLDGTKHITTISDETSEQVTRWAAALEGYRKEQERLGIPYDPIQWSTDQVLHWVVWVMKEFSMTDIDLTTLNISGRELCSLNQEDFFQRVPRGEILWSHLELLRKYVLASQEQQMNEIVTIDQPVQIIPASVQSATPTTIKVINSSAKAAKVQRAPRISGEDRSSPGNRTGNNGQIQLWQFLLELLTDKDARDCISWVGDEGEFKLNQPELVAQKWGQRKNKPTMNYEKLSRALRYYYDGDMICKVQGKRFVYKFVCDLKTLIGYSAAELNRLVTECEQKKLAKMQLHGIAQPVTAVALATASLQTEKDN
Procedure, shortened: as §1

EHF = biological target: T7, EHF (Homo sapiens, UniProt Q9NZC4 1-300)
T7 sequence: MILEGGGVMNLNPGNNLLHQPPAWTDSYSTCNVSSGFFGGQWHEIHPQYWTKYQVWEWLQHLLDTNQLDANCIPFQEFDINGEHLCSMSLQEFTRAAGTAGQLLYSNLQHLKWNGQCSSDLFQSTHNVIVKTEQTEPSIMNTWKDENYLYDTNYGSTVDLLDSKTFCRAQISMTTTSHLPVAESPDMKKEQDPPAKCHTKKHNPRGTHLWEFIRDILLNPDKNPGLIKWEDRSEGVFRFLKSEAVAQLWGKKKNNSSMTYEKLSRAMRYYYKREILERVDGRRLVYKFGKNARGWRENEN
Procedure, shortened: as §1

ELK4 = biological target: T8, ELK4 (Homo sapiens, UniProt P28324-2 1-405)
T8 sequence: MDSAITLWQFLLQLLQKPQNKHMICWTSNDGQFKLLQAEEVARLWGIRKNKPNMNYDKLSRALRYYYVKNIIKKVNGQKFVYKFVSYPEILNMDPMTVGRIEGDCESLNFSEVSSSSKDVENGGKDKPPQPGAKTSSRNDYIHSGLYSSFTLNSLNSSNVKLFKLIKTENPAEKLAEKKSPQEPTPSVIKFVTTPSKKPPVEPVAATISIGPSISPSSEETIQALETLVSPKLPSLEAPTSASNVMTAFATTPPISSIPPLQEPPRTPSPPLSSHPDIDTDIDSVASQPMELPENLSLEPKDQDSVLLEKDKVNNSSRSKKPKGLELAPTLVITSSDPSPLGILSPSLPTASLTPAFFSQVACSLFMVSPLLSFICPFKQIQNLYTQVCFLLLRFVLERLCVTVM
Procedure, shortened: as §1

ETV3L = biological target: T9, ETV3L (Homo sapiens, UniProt Q6ZN32 1-361)
T9 sequence: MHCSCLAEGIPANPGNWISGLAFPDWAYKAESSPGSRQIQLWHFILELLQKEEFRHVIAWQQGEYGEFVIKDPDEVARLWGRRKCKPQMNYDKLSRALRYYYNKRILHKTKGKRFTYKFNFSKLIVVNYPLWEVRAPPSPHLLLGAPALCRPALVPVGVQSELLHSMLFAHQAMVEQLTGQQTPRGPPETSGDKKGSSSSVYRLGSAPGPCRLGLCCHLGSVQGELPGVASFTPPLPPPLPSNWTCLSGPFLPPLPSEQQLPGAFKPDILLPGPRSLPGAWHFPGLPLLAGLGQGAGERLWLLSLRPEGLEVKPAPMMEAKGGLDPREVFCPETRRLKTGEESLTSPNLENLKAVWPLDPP
Procedure, shortened: as §1

ETS2 = biological target: T10, ETS2 (Homo sapiens, UniProt P15036 1-469)
T10 sequence: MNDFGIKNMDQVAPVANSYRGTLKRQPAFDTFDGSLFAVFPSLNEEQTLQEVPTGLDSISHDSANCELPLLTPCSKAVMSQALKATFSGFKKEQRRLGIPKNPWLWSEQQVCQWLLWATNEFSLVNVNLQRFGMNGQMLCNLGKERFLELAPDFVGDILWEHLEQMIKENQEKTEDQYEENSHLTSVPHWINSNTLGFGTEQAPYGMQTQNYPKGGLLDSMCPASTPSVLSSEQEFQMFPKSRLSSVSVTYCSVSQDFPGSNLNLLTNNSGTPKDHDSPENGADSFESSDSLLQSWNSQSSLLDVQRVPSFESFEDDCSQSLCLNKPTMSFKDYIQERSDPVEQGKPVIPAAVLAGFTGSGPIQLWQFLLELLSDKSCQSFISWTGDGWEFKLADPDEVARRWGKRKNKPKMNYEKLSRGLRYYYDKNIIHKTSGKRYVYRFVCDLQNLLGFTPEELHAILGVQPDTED
Procedure, shortened: as §1

Sequence of ELF1 (P32519 whole entry): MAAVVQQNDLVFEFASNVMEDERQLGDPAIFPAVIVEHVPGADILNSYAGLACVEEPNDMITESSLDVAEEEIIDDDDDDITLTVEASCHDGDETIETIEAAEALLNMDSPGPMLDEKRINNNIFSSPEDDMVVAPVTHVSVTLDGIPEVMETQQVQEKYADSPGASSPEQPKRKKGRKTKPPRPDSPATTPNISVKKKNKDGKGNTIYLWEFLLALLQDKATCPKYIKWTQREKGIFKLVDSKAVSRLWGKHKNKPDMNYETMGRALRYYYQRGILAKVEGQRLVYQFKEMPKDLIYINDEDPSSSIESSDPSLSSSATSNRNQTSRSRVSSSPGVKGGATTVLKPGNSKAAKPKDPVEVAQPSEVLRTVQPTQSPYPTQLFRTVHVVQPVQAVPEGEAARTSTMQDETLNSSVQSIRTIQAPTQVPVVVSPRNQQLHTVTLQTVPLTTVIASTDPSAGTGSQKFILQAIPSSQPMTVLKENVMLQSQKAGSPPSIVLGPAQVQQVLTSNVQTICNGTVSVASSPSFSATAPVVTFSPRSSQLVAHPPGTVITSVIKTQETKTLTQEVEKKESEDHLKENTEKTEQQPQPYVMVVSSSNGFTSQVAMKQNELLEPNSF
Sequence of ELF4 (Q99607 whole entry): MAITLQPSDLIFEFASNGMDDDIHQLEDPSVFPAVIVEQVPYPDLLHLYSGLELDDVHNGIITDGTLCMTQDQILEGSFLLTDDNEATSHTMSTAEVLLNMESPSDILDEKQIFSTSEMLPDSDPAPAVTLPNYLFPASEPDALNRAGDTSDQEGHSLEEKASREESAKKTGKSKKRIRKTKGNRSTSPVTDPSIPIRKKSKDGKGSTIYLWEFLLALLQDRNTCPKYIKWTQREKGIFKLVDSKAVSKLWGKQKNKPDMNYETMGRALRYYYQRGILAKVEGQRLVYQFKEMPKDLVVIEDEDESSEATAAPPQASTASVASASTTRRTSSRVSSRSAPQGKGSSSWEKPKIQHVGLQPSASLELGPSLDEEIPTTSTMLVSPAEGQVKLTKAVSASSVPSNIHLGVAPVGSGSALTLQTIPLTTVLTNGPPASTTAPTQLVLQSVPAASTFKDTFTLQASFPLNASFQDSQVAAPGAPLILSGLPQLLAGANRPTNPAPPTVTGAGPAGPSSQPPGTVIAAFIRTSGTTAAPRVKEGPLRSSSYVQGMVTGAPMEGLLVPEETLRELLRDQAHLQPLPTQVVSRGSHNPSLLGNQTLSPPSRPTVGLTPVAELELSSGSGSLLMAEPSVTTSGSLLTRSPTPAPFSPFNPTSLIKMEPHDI
Sequence of SPIB (Q01892 whole entry): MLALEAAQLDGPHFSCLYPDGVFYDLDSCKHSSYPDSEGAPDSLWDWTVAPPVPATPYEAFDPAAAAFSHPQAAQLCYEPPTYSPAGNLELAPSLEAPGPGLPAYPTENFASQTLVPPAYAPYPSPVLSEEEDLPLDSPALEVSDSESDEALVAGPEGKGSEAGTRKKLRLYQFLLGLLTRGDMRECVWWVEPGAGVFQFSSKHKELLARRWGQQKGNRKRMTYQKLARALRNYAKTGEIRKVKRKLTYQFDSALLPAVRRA

Sequence: AGATGG
- binding signal (SPIC): 1.1 fold enrichment (6-mer frequency, TF over GST control)
- binding signal (ETV2): 1.02 fold enrichment (6-mer frequency, TF over GST control)

Sequence: GTACAG
- binding signal (SPIB): 1.01 fold enrichment (6-mer frequency, TF over GST control)
- binding signal (SPIC): 1.02 fold enrichment (6-mer frequency, TF over GST control)
- binding signal (ERF): 1.02 fold enrichment (6-mer frequency, TF over GST control)
- binding signal (ETV7): 1.06 fold enrichment (6-mer frequency, TF over GST control)

Sequence: GCCAAC
- binding signal (ELF1): 1.01 fold enrichment (6-mer frequency, TF over GST control)
- binding signal (ELF4): 1.04 fold enrichment (6-mer frequency, TF over GST control)
- binding signal (ERF): 1.03 fold enrichment (6-mer frequency, TF over GST control)

Sequence: TCATTG
- binding signal (ELK1): 1.01 fold enrichment (6-mer frequency, TF over GST control)
- binding signal (GABPA): 1 fold enrichment (6-mer frequency, TF over GST control)
- binding signal (ELF1): 1.03 fold enrichment (6-mer frequency, TF over GST control)
- binding signal (EHF): 1.03 fold enrichment (6-mer frequency, TF over GST control)
- binding signal (ELK4): 1.07 fold enrichment (6-mer frequency, TF over GST control)
- binding signal (ERF): 1.04 fold enrichment (6-mer frequency, TF over GST control)
- binding signal (ETV3L): 1.04 fold enrichment (6-mer frequency, TF over GST control)
- binding signal (ETS2): 1 fold enrichment (6-mer frequency, TF over GST control)
